Test results taken from PubChem BioAssay AID2153 (The Scripps Research Institute Molecular Screening Center, 2009).
Out of some 2,400 compounds screened, about 2,000 (83%) were called active. So high a share suggests a set chosen from earlier hits. Only a sample is shown. Unmarked numbers belong to inactive results.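 Rule for the calls: active = inhibition above the solvent-only control well mean plus 3 SD, limit set per screening run (cut at about 23% in these data); inactive = the rest.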

target: Guanyl-specific ribonuclease T1 (Aspergillus oryzae (strain ATCC 42149 / RIB 40)) (UniProt P00651); experiment: blockers of Aspergillus RNase T1 cleavage – biochemical, fluorescence polarization, counter-screen for TPT1 inhibitor project (AID 2153); conditions: 1536-well, at 5 µM, active compounds read high;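 note: plate controls were DMSO wells with enzyme for no effect and wells without RNase T1 for full effect; inhibitors block cleavage so intact labeled substrate keeps polarization high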
Sequence (P00651 whole entry, looked up): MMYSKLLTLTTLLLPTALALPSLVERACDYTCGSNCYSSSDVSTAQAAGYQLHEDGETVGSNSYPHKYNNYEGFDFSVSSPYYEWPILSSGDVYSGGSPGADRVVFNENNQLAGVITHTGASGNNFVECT

Row | SMILES | inhibition
1 | CN1/C(=c2/s/c(=C3/C(=O)N(c4ccccc4)NC3=Nc3ccccc3)n(C)c2=O)C(C)(C)c2ccccc21 | 92.8% (active)
2 | CCCCCCc1cc2cc(-c3nnc(-c4ccccc4)o3)c(=O)oc2cc1O | 110% (active)
3 | CC(C)c1ccc(Nc2nnc(SCC(=O)c3nnc(-c4ccccc4)o3)s2)cc1 | 29.1% (active)
4 | CN(c1ccccc1)c1ccc(/C=c2\s/c(=C(/C#N)C(=O)C(C)(C)C)n(Cc3ccco3)c2=O)cc1 | 125% (active)
5 | CCOC(=O)c1c(NC(=S)Nc2ccccc2)sc2c1CCN(C)C2 | 54% (active)
6 | O=[N+]([O-])c1ccc(N/N=C/c2ccccc2)cc1 | 52.2% (active)
7 | Nc1nonc1-n1nnc(C(=O)N/N=C/c2cc(Br)ccc2O)c1CSC1=NCCS1 | 41.6% (active)
8 | O=C1Nc2cc(C(=O)N3CCN(c4ccc(F)cc4)CC3)ccc2NC1CSCc1cccc(F)c1 (stereo not given) | 116% (active)
9 | N#C/C(=C\c1ccc(N2CCOCC2)o1)C(=O)N1CCOCC1 | 165% (active)
10 | O=S(=O)(O)Oc1c[nH]c2ccccc12 | 49.5% (active)
11 | Cc1cc(/C=C2/SC(=O)N(CC(=O)N3CCCC3)C2=O)ccc1N1CCOCC1 | 78.1% (active)
12 | O=C(Nc1ccc(S(=O)(=O)Nc2nccs2)cc1)c1cc(-c2ccncc2)nc2ccccc12 | 64.3% (active)
13 | Cc1cccc2cc3c(N)c(C(=O)N4CCCc5ccccc54)sc3nc12 | 68.5% (active)
14 | COc1ccccc1/C=N/Nc1nc(C)c(C(C)=O)s1 | 39.1% (active)
15 | CCN(CC)c1ccc2cc(C(N)=O)/c(=N\NC(=O)c3ccncc3)oc2c1 | 135% (active)
16 | N#C/C(=C(/O)COC(=O)COc1ccc(Cl)cc1)c1nc2ccccc2[nH]1 | 50.6% (active)
17 | N#CC1=C(N)Oc2c(sc3ccccc23)C1c1ccco1 (stereo not given) | 76.9% (active)
18 | CCOC(=O)C1=C(C)Nc2sc(C(=O)c3ccc(Br)cc3)c(N)c2C1c1ccc(C(=O)OC)cc1 (stereo not given) | 37.3% (active)
19 | CN(C)CCCn1c(N)c(C#N)c2nc(C#N)c(C#N)nc21 | 58.9% (active)
20 | Cc1ccc(-n2c(C)cc(/C=N/Nc3ccc([N+](=O)[O-])cn3)c2C)c(C)c1 | 76.1% (active)

Row | SMILES | inhibition
21 | Cn1c2ccccc2c2cc(/C=C(\NC(=O)c3ccccc3)C(=O)NCC(=O)O)ccc21 | 92.9% (active)
22 | CCOc1nnc(C)c2c(C)n(-c3cccc(Cl)c3)nc12 | 88.4% (active)
23 | COc1cc(/C=C2/SC(=S)N(Cc3ccccc3)C2=O)cc(OC)c1O | 108% (active)
24 | COc1cc(/C=C(\C#N)c2nc3ccccc3[nH]2)ccc1O | 112% (active)
25 | CCN(CC)c1ccc(/C=N/Nc2nc(C)cc(C)n2)c(O)c1 | 44.9% (active)
26 | COC(=O)c1[nH]c2cccc(C)c2c1NC(=O)CN1CCCc2ccccc21 | 29.8% (active)
27 | Cc1cccn2c(=O)c(/C=C3\SC(=S)N(CC(C)C)C3=O)c(NCCCOC(C)C)nc12 | 131% (active)
28 | CSC1=N/C(=C\C=C\c2cccs2)C(=O)S1 | 64.5% (active)
29 | CN1C(=O)/C(=C/C=C2\SCCN2C)OC1=S | 165% (active)
30 | Cc1nc2ccccc2nc(=O)c1NNc1ccc([N+](=O)[O-])cc1 | 47.2% (active)
31 | O=C(C[n+]1cc(Br)cc2ccccc21)c1ccc(F)cc1 | 54.2% (active)
32 | O=C1NC(=O)C2C1C(c1ccc([N+](=O)[O-])cc1)=NN2Cc1ccccc1 (stereo not given) | 48% (active)
33 | CCCOc1ccc(Cn2c(O)cc(=O)[nH]c2=O)cc1 | 30.3% (active)
34 | Cc1ccc(C)c2[nH]c(=O)c(CCNC(=O)CC(C)C)cc12 | 6.2%
35 | Cc1c(-c2ccccc2)cn2c1-c1ccc(C)n1CC2 | 47.3% (active)
36 | CC1=CC2=NC(=O)/C(=C/c3coc4ccccc4c3=O)C(=N)N2O1 | 45.6% (active)
37 | N#C/C(=C/c1ccc(N2CCOCC2)o1)C(=O)N1CCOCC1 | 178% (active)
38 | O=C(NNc1c2ccccc2nc2ccccc12)c1cc2ccccc2cc1O | 46.8% (active)
39 | Cc1cccc(NC(=O)c2ccc(COc3ccccc3[N+](=O)[O-])o2)n1 | 8.35%
40 | CCOC(=O)/C(C#N)=C/c1ccc(N2CCCCC2)cc1 | 129% (active)
